This passage reports inhibition results from ChEMBL document CHEMBL1961873, “Compounds: GSK PKIS; Assays: Nanosyn kinase panel” (2012).

“And” between values parts separate entries of the source, which are not always exact repeats. Equal values may be shown once.

The experiment deals with RAC-gamma serine/threonine-protein kinase (Homo sapiens) (UniProt Q9Y243). Particulars: at 0.1 µM.
Sequence of RAC-gamma serine/threonine-protein kinase (Homo sapiens) (Q9Y243 whole entry): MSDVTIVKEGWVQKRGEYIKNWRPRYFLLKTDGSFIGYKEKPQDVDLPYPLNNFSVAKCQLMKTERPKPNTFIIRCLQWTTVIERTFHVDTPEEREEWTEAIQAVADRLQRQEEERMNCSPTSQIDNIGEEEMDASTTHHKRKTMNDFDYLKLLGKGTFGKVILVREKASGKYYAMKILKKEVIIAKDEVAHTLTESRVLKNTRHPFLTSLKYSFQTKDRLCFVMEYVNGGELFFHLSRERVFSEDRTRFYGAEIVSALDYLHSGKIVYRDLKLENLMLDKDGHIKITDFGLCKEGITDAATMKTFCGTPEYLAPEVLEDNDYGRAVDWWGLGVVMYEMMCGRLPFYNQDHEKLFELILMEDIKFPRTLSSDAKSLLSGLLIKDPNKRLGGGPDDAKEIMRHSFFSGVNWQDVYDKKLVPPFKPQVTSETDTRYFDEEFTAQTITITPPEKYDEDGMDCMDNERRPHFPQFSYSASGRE
In the case of `Nc1nonc1-c1nc2cnccc2n1C1CC1`, the inhibition is 1.66% and -2.03%.
The result for `NS(=O)(=O)c1cccc(N/C=C2\C(=O)Nc3ccccc32)c1` reads 1.37%; that for `CC1=C(C(=O)Nc2ccc3[nH]ncc3c2)C(c2ccc(F)cc2)N=C(c2ccc(C(F)(F)F)nc2)N1` (configuration not stated), 1.44%.
The result for `CNC(=O)c1cncc(/C=C/c2ccccc2C)c1` reads 1.3%; that for `CN1CCC(C(=O)Nc2n[nH]c3nc(-c4ccc(O)cc4)c(Br)cc23)CC1`, -2.51% and 0.97%; that for `Cc1cc(O)cc(C)c1/C=C/c1cncc(C(N)=O)c1`, 1.06%.
For the compound `CS(=O)(=O)Nc1ccc(-c2cc(-c3ccccc3)cc(C(N)=O)c2N)cc1`, the inhibition is -0.36%.
In the case of `CS(=O)(=O)CCNCc1ccc(-c2ccc3ncnc(Nc4ccc(OCc5ccccc5)cc4)c3c2)o1`, the inhibition was found to be 0.25%.
On to `CCOc1ccc2c(-c3ccnc(Nc4cc(OC)cc(C(F)(F)F)c4)n3)cnn2n1`, for which the inhibition turned out to be 0.18%.
With `Cc1cc(O)cc(C)c1/C=C/c1cncc(C(=O)OC(C)(C)C)c1` the figure was 1.33%; with `O=C1Nc2ccccc2/C1=C1\CCc2cc(O)ccc21`, 3.35%.
Turning to `CCS(=O)(=O)c1ccc(OC)c(Nc2ncc(-c3cccc(F)c3)o2)c1`, the inhibition amounted to 2.02%.
With `COc1cccc(Nc2nccc(-c3cnn4ncccc34)n2)c1` the figure was 1.46%; with `Nc1ncnc2occ(-c3ccc(NC(=O)Nc4cc(C(F)(F)F)ccc4F)cc3)c12`, 1.41% and -1.65%.
The result for `O=C(Nc1n[nH]c2nnc(-c3cccnc3)cc12)C1CC1` reads -0.57%.
The result for `O=C(O[C@H]1CN[C@H](C#Cc2cc3ncnc(Nc4ccc5c(cnn5Cc5ccccc5)c4)c3s2)C1)N1CCOCC1` reads -1.03%.
Consider `COc1cc(N2CCN(C(C)C)CC2)ccc1Nc1nc(Nc2cccc3ncccc23)c2cc[nH]c2n1`, for which the inhibition amounted to 0.92%.

As usually defined, the inhibition is the drop in the measured response relative to a control, in per cent.
